Measurements as given in PubChem BioAssay (NCATS).
Inconclusive results are not listed. Entries that show only a call come without a potency. Calls of active or inactive are those of the source. Calls follow the shape of the dose curve; as a rule, active = well fitted inhibition curve with a large enough effect; inconclusive = small, poorly fitted or top-dose-only effect; inactive = flat fitted curve, though single readings scatter.

target: Calcium and integrin-binding protein 1 (Homo sapiens) (UniProt Q99828); assay: Primary qHTS for Identification of Calcium Integrin Binding Protein 1 (CIB1) Competitor (AID 1508620); conditions: CIB1-GST / FITC-alphaIIb peptide fluorescence polarization; series mostly up to 114 µM; also: top concentration of the series differs between compounds
Sequence (Q99828 whole entry, looked up): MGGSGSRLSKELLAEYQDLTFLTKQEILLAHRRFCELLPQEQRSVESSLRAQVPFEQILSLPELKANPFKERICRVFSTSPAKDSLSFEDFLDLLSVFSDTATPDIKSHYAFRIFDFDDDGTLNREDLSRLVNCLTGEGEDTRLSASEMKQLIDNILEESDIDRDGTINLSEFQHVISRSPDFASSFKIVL
Method in brief: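 Fluorescence polarization competition: GST-tagged CIB1 (1 uM final) preincubated with compound 15 min at room temperature, then FITC-labelled alphaIIb peptide (100 nM final) added. After 15 min at room temperature, polarization read at Ex 480/Em 540.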

Row | Compound | Potency
1 | FC(F)(F)c1ccccc1-c1nc(NCc2ccc(-c3ccccc3)cc2)c2ccccc2n1 | inactive
2 | O=C1Nc2ccccc2C1Cc1cc(Cl)c(O)c(Cl)c1 (stereo not drawn) | inactive
3 | CCOc1ccc(CCNC(=O)C2CCCCC2)cc1OCC | inactive
4 | Cc1cc(N[S+](=O)([O-])c2ccc(NC(=O)Cc3ccc(F)c(F)c3)cc2)no1 | inactive
5 | O=c1c2ccccc2nc2sc(Nc3ccc4c(c3)OCO4)nn12 | inactive
6 | COC(=O)c1ccc(Cn2ncc3c4sc(C)cc4n(C)c3c2=O)cc1 | inactive
7 | CN(CC(=O)O)c1ncnc2ccc(-c3ccc4c(c3)OCO4)cc12 | inactive
8 | O=S1(=O)N=C(Oc2ccccc2C(F)(F)F)c2ccccc21 | inactive
9 | CC(C)COc1ccc(-c2csc(N3CCC(C(N)=O)CC3)n2)cc1 | inactive
10 | COc1ccc(-c2ccc(=O)n(CC(=O)NCCc3ccccc3)n2)cc1 | inactive
11 | Cc1ccc(OCCn2c(CCNC(=O)c3ccccc3)nc3ccccc32)cc1 | inactive
12 | CC(=O)c1cccc(NC(=O)Nc2nnc(-c3ccncc3)s2)c1 | inactive
13 | COc1ccc(CN2C(=O)c3ccccc3NC2c2ccc(OC)c(COc3c(C)cc(NC(C)=O)cc3C)c2)cc1 (stereo not drawn) | inactive
14 | Cc1ccnc(NC(=S)NCCNc2cccc(C(F)(F)F)c2)c1 | inactive
15 | Cc1cc2c(s1)c1cnn(Cc3c(F)cccc3Cl)c(=O)c1n2C | inactive
16 | Cc1ccc(NS(=O)(=O)c2cc3c(cc2/C=C/c2ccccc2)NC(=O)CO3)cc1C | inactive
17 | COc1cc2nc(Nc3ccccc3)nc(NC3CC3)c2cc1OC | inactive
18 | Cc1cc(C)nc(NC(=S)N2CCN(c3cc(Cl)cc(Cl)c3)CC2)c1 | inactive
19 | Cc1cc(NS(=O)(=O)c2ccc(NC(=O)Cc3cccc(Cl)c3)cc2)no1 | inactive
20 | C[C@@H](NC(c1ccc(F)cc1)c1ccc2cccnc2c1O)c1ccccc1 (stereo partly drawn) | inactive
21 | COc1ccc(CN(Cc2ccccc2)C(=O)c2ccc(OC)cc2O)cc1 | inactive
22 | O=C(COC(=O)CNC(=O)c1ccccc1Cl)Nc1ccccc1Cl | inactive
23 | O=C1c2ccccc2C(=O)N1c1cccc2ccncc12 | inactive
